From PubChem BioAssay (Tox21)
Active and inactive are the calls of the source. The call rests on the fitted dose curve; in most records, active means well fitted curve in the direction sought with a large enough effect in the repeat runs; inconclusive means weak or mixed curves; inactive means flat fitted curve, though single readings scatter.

Experiment: qHTS assay to test for compound auto fluorescence at 590 nm (red) in HEK293 cell free culture (AID 720683)
Details: cell-free medium autofluorescence, Ex540/Em590 red; series mostly up to 91.3 µM
Description: U.S. Tox21 Program National Center for Advancing Translational Sciences [NCATS] NIH Chemical Genomics Center [NCGC] U.S. Environmental Protection Agency [EPA] National Institutes of Environmental Health Sciences [NIEHS] National Toxicology Program [NTP] U.S. Food and Drug Administration [FDA] Tox21 Assay Overview: Compound auto fluorescence often interferes with screening of the compound library against various biological targets and signaling pathways. Some of these compounds may have fluorophoric properties. Such properties may interfere with the assay outputs resulting in false positives and/or negatives. To decrease such complications and ensure the compound activities are relevant in terms of biological response, the Tox21 10K compound library was screened for auto fluorescence. From the fluorophores used as reporter signals in our screening assays, the auto fluorescence equivalencies of compounds against three fluorophores have been evaluated: Triamterene, Fluorescein and Rose Bengal sodium for blue, green and red fluorescence, respectively. The fluorescence intensities were measured using Excitation/Emission wavelengths at 405/460nm, 485/535nm and 540/590nm for blue, green and red labels, respectively. This assay includes the red fluorescence data.
Tox21 Assay Protocol Summary: 5 uL of culture medium (DMEM containing 10% FBS) per well was dispensed into black wall/clear bottom 1536-well plates using a Multidrop Combi Dispenser (ThermoFisher Scientific, Waltham, MA). After 23 nL compound or DMSO vehicle was transferred into assay plate by a pintool work station (Kalypsys, San Diego, CA), fluorescence intensities in the assay plates were measured by an Envision (PerkinElmer, Shelton, CT) plate reader using three labels for measuring blue, green and red fluorescence at […] 460, 535 and 590nm respectively.
On the % scale 0 is the no-effect control and ±100 the full control effect.

SMILES	outcome	fluorescence, % of fluorescent control
O=C1CCCCC1C1CCCCC1 (stereo not given)	inactive	–
CC(CNC1CCCCC1)OC(=O)c1ccccc1 (stereo not given)	–	-0.008% [at 18.6 µM] (inactive)
Cc1cc(S(=O)(=O)O)c(N)cc1Cl	inactive	–
CO[C@@]1(NC(=O)CSCC#N)C(=O)N2C(C(=O)O)=C(CSc3nnnn3C)CS[C@@H]21	inactive	–
CC(C)(C)c1cccc(O)c1	inactive	–
CCCOCCC	inactive	–
CCCCC1CCC(=O)O1 (stereo not given)	inactive	–
CCCCOc1cc(C(=O)NCCN(CC)CC)c2ccccc2n1	–	-0.187% [at 18.6 µM] (inactive)
CCN(CC)CCOc1ccc(Cc2ccccc2)cc1	inactive	–
CCCCCCCCCC/C=C/C#N	inactive	–
Cc1ncc(CO)c(CN)c1O	inactive	–
CCc1nnc(NS(=O)(=O)c2ccc(N)cc2)s1	inactive	–
Oc1ccccc1F	inactive	–
O=C(O)C(=O)Cc1c[nH]c2ccccc12	inactive	–
O=C(O)[C@@H](O)[C@H](O)[C@H](O)[C@@H](O)C(=O)O	inactive	–
CCOc1ccc(NS(=O)(=O)c2ccc(N)cc2)nn1	inactive	–
CN1CCN(c2c(F)cc3c(=O)c(C(=O)O)cn4c3c2SCC4)CC1	inactive	–
Nc1cccc(S(=O)(=O)O)c1	inactive	–
CCOc1ccc(OCC)c(Cl)c1	inactive	–
CCC/C=C/CO	inactive	–

SMILES	outcome	fluorescence, % of fluorescent control
N#Cc1ccc(C(c2ccc(C#N)cc2)n2cncn2)cc1	inactive	–
Cc1cc2nc(N)sc2cc1C	inactive	–
CCCCCCCCCCCCCCCCOP(=O)([O-])OCC[N+](C)(C)C	inactive	–
CCCCc1ccc2nc(NC(=O)OC)[nH]c2c1	–	0.113% [at 18.6 µM] (inactive)
Nc1ccc(Oc2ccc(N)c(N)c2)cc1	inactive	–
CCN(CCCc1ccccc1)CCCc1ccccc1	–	0.107% [at 18.6 µM] (inactive)
C1CCOC1	inactive	–
NS(=O)(=O)c1cc(-c2nn[nH]n2)c(NCc2cccs2)cc1Cl	inactive	–
CN1CCN(c2c(F)cc3c(=O)c(C(=O)O)cn(CCF)c3c2F)CC1	inactive	–
CN(C)CCOc1ccccc1Cc1ccccc1	inactive	–
CC1(C)O[C@@H]2C[C@H]3[C@@H]4CCC5=CC(=O)CC[C@]5(C)[C@@]4(F)[C@@H](O)C[C@]3(C)[C@]2(C(=O)CCl)O1	–	-0.0463% [at 18.6 µM] (inactive)
COC(=O)C(C)O (stereo not given)	inactive	–
CCOc1ccc2nc(N)sc2c1	inactive	–
CCCN(CCC)C(=O)C(CCC(=O)O)NC(=O)c1ccccc1 (stereo not given)	inactive	–
Cc1ccc(C=O)s1	inactive	–
CCOC(=O)C1CC(=O)C(=C(O)C2CC2)C(=O)C1 (stereo not given)	inactive	–
CN1C(=O)CC(c2ccccc2)C1=O (stereo not given)	inactive	–
O=C(CC(=O)C(F)(F)F)c1ccccc1	inactive	–
COc1ccc2nc(NC(=O)Nc3ccccc3)sc2c1	inactive	–
C=CCCC=C	inactive	–
